Measurements reported in PubChem BioAssay (EPA / NIEHS).
Active and inactive are the calls of the source. Rule for the calls: active = hit-call score of the fitted dose curve at least 0.9, where 1 is the maximum; inactive = score below 0.9.

Tests used:
Conditions in all cases: mRNA level, 48 h; actives raise or lower the signal
[1] = read-out: Tumor necrosis factor receptor superfamily member 6 (Homo sapiens) (UniProt P25445); assay: LTEA_HepaRG_FAS: Life Technologies and Expression Analysis (LTEA) Assay for Fas cell surface death receptor (FAS) using HepaRG (AID 2283447)
Summary of the method: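 Differentiated HepaRG cells in serum-free induction medium were exposed 48 h to 8 half-log concentrations up to 100 uM in 0.5% DMSO, in duplicate. FAS mRNA was measured by qRT-PCR normalised to ACTB, GAPDH and POLR2A; bidirectional fit versus DMSO.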

[2] = read-out: Fatty acid synthase (Homo sapiens) (UniProt P49327); assay: LTEA_HepaRG_FASN: Life Technologies and Expression Analysis (LTEA) Assay for Fatty Acid Synthase (FASN) using HepaRG (AID 2283448)
Summary of the method: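 Differentiated HepaRG cells in serum-free induction medium exposed 48 h in duplicate to eight half-log concentrations, top 100 uM, 0.5% DMSO. FASN mRNA by qRT-PCR normalised to ACTB, GAPDH, POLR2A; bidirectional fit versus DMSO.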

[3] = read-out: Cyclin Dependent Kinase Inhibitor 1A (CDKN1A), CDKN1A (gene 1026); assay: LTEA_HepaRG_CDKN1A: Life Technologies and Expression Analysis (LTEA) Assay for Cyclin Dependent Kinase Inhibitor 1A (CDKN1A) using HepaRG (AID 2283450)
Summary of the method: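 HepaRG, 48 h dosing, 8-pt half-log series from 100 uM top, 0.5% DMSO vehicle, duplicates. Readout: TaqMan qRT-PCR of CDKN1A transcript, housekeeping-normalized (ACTB, GAPDH, POLR2A). Up/down curve fit relative to DMSO.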

[4] = read-out: Cyclin D1 (CCND1), CCND1 (gene 595); assay: LTEA_HepaRG_CCND1: Life Technologies and Expression Analysis (LTEA) Assay for Cyclin D1 (CCND1) using HepaRG (AID 2283451);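 for AC50: TaqMan qRT-PCR transcript level normalised to ACTB GAPDH and POLR2A housekeeping genes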
Summary of the method: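 qRT-PCR (Fluidigm 96.96 array) read-out of transcript level, housekeeping-normalized (ACTB/GAPDH/POLR2A). HepaRG cells, 48 h chemical exposure, 8-point half-log series from 100 uM, 0.5% DMSO vehicle; gain or loss relative to DMSO baseline.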

[5] = read-out: catalase (CAT), CAT (gene 847); assay: LTEA_HepaRG_CAT: Life Technologies and Expression Analysis (LTEA) Assay for catalase (CAT) using HepaRG (AID 2283452)
Summary of the method: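 HepaRG cells in serum-free induction medium, 0.5% DMSO vehicle, exposed 48 h in duplicate over 8 half-log concentrations from 100 uM. CAT mRNA measured by qRT-PCR, normalized to ACTB, GAPDH, POLR2A; bidirectional fit versus DMSO.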

[6] = read-out: flavin-containing dimethylaniline monooxygenases 3 (FMO3), FMO3 (gene 2328); assay: LTEA_HepaRG_FMO3: Life Technologies and Expression Analysis (LTEA) Assay for flavin-containing dimethylaniline monooxygenases 3 (FMO3) using HepaRG (AID 2283453)
Summary of the method: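 Differentiated HepaRG cells in serum-free induction medium, exposed 48 h in duplicate to 8 half-log concentrations up to 100 uM in 0.5% DMSO. FMO3 mRNA by qRT-PCR, normalized to ACTB, GAPDH, POLR2A; bidirectional fit vs DMSO.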

[7] = read-out: Cytochrome P450 (CYP1A1), CYP1A1 (gene 1543); assay: LTEA_HepaRG_CYP1A1: Life Technologies and Expression Analysis (LTEA) Assay for Cytochrome P450 (CYP1A1) using HepaRG (AID 2283454)
Summary of the method: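 qRT-PCR read-out: CYP1A1 transcript normalized to three housekeeping genes, fitted bidirectionally against 0.5% DMSO vehicle baseline. Human HepaRG cells, 48 h chemical exposure, 8-point half-log series topping at 100 uM.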

[8] = read-out: CFLAR gene, CFLAR (gene 8837); assay: LTEA_HepaRG_CFLAR: Life Technologies and Expression Analysis (LTEA) Assay for CFLAR gene using HepaRG (AID 2283455)
Summary of the method: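 Differentiated HepaRG cells in serum-free induction medium were exposed 48 h in duplicate to eight half-log concentrations up to 100 uM in 0.5% DMSO; mRNA measured by TaqMan qRT-PCR, normalized to ACTB, GAPDH, POLR2A; bidirectional fitting versus DMSO.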

[9] = read-out: Forkhead box O1 (FOXO1), FOXO1 (gene 2308); assay: LTEA_HepaRG_FOXO1: Life Technologies and Expression Analysis (LTEA) Assay for Forkhead box O1 (FOXO1) using HepaRG (AID 2283456)
Summary of the method: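 Differentiated HepaRG cells, in serum-free induction medium with 0.5% DMSO, exposed 48 h in duplicate to 8-point half-log series from 100 uM. FOXO1 mRNA measured by TaqMan qRT-PCR, normalized to ACTB, GAPDH, POLR2A; bidirectional fit versus DMSO.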

[10] = read-out: growth arrest and DNA damage 45 (GADD45A), GADD45A (gene 1647); assay: LTEA_HepaRG_GADD45A: Life Technologies and Expression Analysis (LTEA) Assay for growth arrest and DNA damage 45 (GADD45A) using HepaRG (AID 2283458)
Summary of the method: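 Differentiated HepaRG cells exposed 48 h in serum-free induction medium to 8 concentrations, top 100 uM in half-log steps, 0.5% DMSO. GADD45A mRNA quantified by qRT-PCR, normalized to ACTB, GAPDH and POLR2A; bidirectional fit versus DMSO.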

[11] = read-out: Forkhead box O3 (FOXO3), FOXO3 (gene 2309); assay: LTEA_HepaRG_FOXO3: Life Technologies and Expression Analysis (LTEA) Assay for Forkhead box O3 (FOXO3) using HepaRG (AID 2283459)
Summary of the method: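 Differentiated human HepaRG cells, 48 h post-plating, exposed in duplicate for 48 h in serum-free induction medium; 8-point half-log series from 100 uM in 0.5% DMSO. FOXO3 mRNA by TaqMan qRT-PCR, normalized to ACTB/GAPDH/POLR2A; bidirectional fit versus DMSO.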

[12] = read-out: ABC Transporter (ABCB1), ABCB1 (gene 5243); assay: LTEA_HepaRG_ABCB1: Life Technologies and Expression Analysis (LTEA) Assay for ABC Transporter (ABCB1) using HepaRG (AID 2283460)
Summary of the method: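 HepaRG cells exposed in duplicate for 48 h in serum-free induction medium to eight half-log concentrations up to 100 uM in 0.5% DMSO. ABCB1 mRNA quantified by qRT-PCR, normalised to ACTB, GAPDH and POLR2A; fitted bidirectionally versus DMSO.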

[13] = read-out: growth arrest and DNA damage 45 (GADD45B), GADD45B (gene 4616); assay: LTEA_HepaRG_GADD45B: Life Technologies and Expression Analysis (LTEA) Assay for growth arrest and DNA damage 45 (GADD45B) using HepaRG (AID 2283461)
Summary of the method: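 qRT-PCR read-out (Fluidigm TaqMan, housekeeping-normalized) of mRNA change in human HepaRG cells after 48 h chemical exposure; 8-point curve, top 100 uM, half-log steps, 0.5% DMSO vehicle; gain or loss fitted relative to DMSO baseline.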

[14] = read-out: ABC Transporter (ABCC3), ABCC3 (gene 8714); assay: LTEA_HepaRG_ABCC3: Life Technologies and Expression Analysis (LTEA) Assay for ABC Transporter (ABCC3) using HepaRG (AID 2283462)
Summary of the method: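 qRT-PCR read-out of ABCC3 transcript, normalized to three housekeeping genes (ACTB, GAPDH, POLR2A), after 48 h chemical exposure of human HepaRG cells. Eight half-log concentrations, highest 100 uM, in 0.5% DMSO; gain or loss fitted relative to DMSO baseline.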

[15] = read-out: ABC Transporter (ABCC2), ABCC2 (gene 1244); assay: LTEA_HepaRG_ABCC2: Life Technologies and Expression Analysis (LTEA) Assay for ABC Transporter (ABCC2) using HepaRG (AID 2283464)
Summary of the method: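 qRT-PCR (TaqMan, Fluidigm array) read-out of ABCC2 mRNA, normalized to three housekeeping genes. Differentiated HepaRG cells were treated 48 h in serum-free induction medium with 8-point half-log series from 100 uM in 0.5% DMSO; curves fitted bidirectionally relative to DMSO.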

[16] = read-out: Broad substrate specificity ATP-binding cassette transporter ABCG2 (Homo sapiens) (UniProt Q9UNQ0); assay: LTEA_HepaRG_ABCG2: Life Technologies and Expression Analysis (LTEA) Assay for ABC Transporter (ABCG2) using HepaRG (AID 2283465)
Summary of the method: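 Differentiated HepaRG cells were exposed for 48 h in serum-free induction medium to 8 half-log concentrations, top 100 uM, in 0.5% DMSO. ABCG2 mRNA was measured by qRT-PCR, normalized to ACTB, GAPDH and POLR2A, with bidirectional fitting versus DMSO.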

[17] = read-out: ATP-citrate lyase (ACLY), ACLY (gene 47); assay: LTEA_HepaRG_ACLY: Life Technologies and Expression Analysis (LTEA) Assay for ATP-citrate lyase (ACLY) using HepaRG (AID 2283466)
Summary of the method: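 Differentiated HepaRG cells exposed 48 h in serum-free induction medium to eight half-log concentrations up to 100 uM in 0.5% DMSO, duplicates. Transcript measured by Fluidigm TaqMan qRT-PCR, normalized to ACTB, GAPDH, POLR2A; bidirectional fit versus DMSO.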

[18] = read-out: Cyclin D2 (CCND2), CCND2 (gene 894); assay: LTEA_HepaRG_CCND2: Life Technologies and Expression Analysis (LTEA) Assay for Cyclin D2 (CCND2) using HepaRG (AID 2283449);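 note: CCND2 transcript measured by TaqMan qRT-PCR and normalised to three housekeeping genes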
Summary of the method: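 Chemicals in 0.5% DMSO, eight half-log concentrations from 100 uM top, were applied in duplicate for 48 h to human HepaRG cells in serum-free induction medium. CCND2 mRNA by TaqMan qRT-PCR, normalised to ACTB/GAPDH/POLR2A; bidirectional fit versus DMSO.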

[19] = read-out: ABC Transporter (ABCB11), ABCB11 (gene 8647); assay: LTEA_HepaRG_ABCB11: Life Technologies and Expression Analysis (LTEA) Assay for ABC Transporter (ABCB11) using HepaRG (AID 2283463)
Summary of the method: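 Differentiated human HepaRG cells in serum-free induction medium, dosed in duplicate for 48 h. Eight-point half-log series from 100 uM in 0.5% DMSO; ABCB11 mRNA by qRT-PCR, normalized to ACTB, GAPDH, POLR2A, fitted bidirectionally versus DMSO.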

Measured: AC50

Fatty acid synthase (Homo sapiens), sequence (P49327 whole entry, looked up): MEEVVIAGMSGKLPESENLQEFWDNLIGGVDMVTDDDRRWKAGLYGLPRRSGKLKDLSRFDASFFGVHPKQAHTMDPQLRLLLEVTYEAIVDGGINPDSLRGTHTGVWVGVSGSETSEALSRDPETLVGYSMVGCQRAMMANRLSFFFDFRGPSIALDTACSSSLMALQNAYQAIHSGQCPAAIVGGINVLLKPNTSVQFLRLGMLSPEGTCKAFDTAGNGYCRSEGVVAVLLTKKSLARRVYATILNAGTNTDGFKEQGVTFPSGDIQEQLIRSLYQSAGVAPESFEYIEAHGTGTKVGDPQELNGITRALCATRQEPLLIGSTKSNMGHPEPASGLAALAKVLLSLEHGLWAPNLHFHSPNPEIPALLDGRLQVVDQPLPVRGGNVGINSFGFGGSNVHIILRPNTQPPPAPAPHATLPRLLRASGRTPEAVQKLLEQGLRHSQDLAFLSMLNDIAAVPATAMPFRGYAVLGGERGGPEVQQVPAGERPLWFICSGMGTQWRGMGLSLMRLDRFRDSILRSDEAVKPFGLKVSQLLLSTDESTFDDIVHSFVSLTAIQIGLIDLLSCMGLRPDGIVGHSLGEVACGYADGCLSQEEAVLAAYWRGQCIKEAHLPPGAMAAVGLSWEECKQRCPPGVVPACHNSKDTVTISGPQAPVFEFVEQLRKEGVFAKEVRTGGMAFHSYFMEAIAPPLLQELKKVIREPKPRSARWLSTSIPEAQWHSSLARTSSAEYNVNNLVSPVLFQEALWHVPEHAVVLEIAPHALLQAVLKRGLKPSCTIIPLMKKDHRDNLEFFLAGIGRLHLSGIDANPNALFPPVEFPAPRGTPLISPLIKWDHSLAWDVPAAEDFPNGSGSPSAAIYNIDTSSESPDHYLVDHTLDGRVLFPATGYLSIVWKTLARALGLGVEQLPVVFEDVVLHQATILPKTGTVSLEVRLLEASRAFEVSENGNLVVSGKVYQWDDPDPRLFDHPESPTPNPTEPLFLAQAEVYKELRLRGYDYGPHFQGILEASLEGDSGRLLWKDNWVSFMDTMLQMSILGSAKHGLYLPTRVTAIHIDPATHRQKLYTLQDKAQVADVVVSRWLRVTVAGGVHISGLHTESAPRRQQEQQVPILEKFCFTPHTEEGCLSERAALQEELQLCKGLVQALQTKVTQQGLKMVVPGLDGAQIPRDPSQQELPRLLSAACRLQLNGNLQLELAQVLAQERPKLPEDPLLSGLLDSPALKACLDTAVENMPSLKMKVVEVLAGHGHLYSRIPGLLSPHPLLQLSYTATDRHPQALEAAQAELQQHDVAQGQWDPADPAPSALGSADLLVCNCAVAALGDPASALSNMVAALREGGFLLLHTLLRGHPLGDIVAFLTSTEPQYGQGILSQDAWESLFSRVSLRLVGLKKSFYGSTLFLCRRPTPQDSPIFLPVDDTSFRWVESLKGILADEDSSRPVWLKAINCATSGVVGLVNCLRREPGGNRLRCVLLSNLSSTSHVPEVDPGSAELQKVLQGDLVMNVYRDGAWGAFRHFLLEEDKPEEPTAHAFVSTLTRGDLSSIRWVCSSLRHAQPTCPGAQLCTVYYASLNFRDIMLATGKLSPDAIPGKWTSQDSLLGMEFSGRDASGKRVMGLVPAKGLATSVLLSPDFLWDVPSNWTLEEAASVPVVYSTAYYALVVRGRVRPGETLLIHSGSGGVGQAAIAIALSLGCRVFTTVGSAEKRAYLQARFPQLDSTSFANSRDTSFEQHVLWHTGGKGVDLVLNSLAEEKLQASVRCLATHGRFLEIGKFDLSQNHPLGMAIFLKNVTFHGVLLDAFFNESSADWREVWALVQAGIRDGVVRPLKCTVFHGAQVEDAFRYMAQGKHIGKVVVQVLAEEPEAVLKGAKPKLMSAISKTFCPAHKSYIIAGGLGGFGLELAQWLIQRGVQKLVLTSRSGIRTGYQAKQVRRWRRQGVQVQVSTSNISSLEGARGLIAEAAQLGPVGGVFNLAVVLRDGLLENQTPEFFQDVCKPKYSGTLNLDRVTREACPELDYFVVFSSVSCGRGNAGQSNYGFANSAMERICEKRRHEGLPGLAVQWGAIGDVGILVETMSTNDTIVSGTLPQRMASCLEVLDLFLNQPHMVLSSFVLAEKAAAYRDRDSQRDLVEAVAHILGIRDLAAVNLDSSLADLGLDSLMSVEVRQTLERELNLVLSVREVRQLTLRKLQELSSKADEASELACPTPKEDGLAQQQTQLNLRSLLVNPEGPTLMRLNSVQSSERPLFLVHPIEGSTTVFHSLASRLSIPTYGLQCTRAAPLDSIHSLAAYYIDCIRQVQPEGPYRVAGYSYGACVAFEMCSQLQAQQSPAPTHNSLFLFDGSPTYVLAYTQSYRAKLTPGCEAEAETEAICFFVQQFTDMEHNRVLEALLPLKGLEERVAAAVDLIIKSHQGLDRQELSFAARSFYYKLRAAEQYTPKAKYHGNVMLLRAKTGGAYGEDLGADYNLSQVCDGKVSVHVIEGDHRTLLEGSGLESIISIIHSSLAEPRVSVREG
Broad substrate specificity ATP-binding cassette transporter ABCG2 (Homo sapiens), sequence (Q9UNQ0 whole entry, looked up): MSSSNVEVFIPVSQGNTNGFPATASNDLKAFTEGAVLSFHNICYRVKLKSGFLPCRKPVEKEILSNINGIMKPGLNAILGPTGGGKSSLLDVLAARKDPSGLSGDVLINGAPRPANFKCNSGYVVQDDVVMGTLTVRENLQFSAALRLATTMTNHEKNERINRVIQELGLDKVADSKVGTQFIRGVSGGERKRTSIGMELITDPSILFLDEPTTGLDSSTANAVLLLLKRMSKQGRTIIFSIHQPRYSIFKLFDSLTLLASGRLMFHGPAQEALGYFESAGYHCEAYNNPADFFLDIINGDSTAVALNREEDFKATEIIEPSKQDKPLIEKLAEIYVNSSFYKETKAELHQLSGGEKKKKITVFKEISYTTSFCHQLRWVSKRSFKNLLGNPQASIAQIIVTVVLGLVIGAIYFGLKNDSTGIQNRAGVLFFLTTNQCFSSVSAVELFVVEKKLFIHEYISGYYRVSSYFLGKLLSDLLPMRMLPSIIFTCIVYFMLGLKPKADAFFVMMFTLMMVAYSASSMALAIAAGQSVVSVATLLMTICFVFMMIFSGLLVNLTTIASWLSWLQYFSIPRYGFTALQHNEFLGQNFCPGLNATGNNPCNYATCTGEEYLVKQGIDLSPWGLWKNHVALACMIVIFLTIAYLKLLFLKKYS

Cc1nn(-c2cc(NS(C)(=O)=O)c(Cl)cc2Cl)c(=O)n1C(F)F
active: [7] 50 µM | [12] 8.21 µM | [15] 13.6 µM
not listed: [18] | [19]
inactive: all other assays above

CCOP(=S)(OCC)SCCSCC
active: [12] 0.0511 µM
not listed: [13]
inactive: all other assays above

C[Si](Cn1cncn1)(c1ccc(F)cc1)c1ccc(F)cc1
inactive: [1] | [18] | [10] | [11] | [12] | [14] | [17]
active: [2] 91.6 µM | [3] 50 µM | [4] 40.3 µM | [5] 50 µM | [6] 37.5 µM | [7] 5.08 µM | [8] 50 µM | [9] 74.6 µM | [19] 34.5 µM | [15] 50 µM | [16] 16.3 µM

O=C(O)c1cc(Oc2ccc(C(F)(F)F)cc2Cl)ccc1[N+](=O)[O-]
active: [7] 50 µM | [12] 50 µM | [15] 50 µM | [16] 2.98 µM
not listed: [10] | [13]
inactive: all other assays above

COP(=O)(OC)OC(Br)C(Cl)(Cl)Br (configuration not stated)
active: [7] 50 µM
not listed: [8] | [10]
inactive: all other assays above
